Compound activity (PubChem)
TDP1 cell noCPT = qHTS for Inhibitors of human tyrosyl-DNA phosphodiesterase 1 (TDP1): qHTS in cells in absence of CPT. DT40 Tdp1-/- hTDP1 cells, no CPT, ATP luminescence, 48 h. Potency, µM (doses to about 46.2 µM), inactives show at the highest dose activity change, negative = growth inhibition, actives largely listed as inhibitors. actives 15% (n = 420,000). AID 686978, 2013; also: potency is read from the fitted curve at half-maximal effect; nearly all actives have a fitted effect of over 55% in size
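No-CPT arm: Tdp1-/-;hTDP1 DT40 cells (400/well) plus compounds, incubated ≥48 hr at 37 °C. Readout CellTiter-Glo luminescence.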
DT40 TDP1 CPT = growth inhibition of DT40 Tdp1-/-;hTDP1 cells with camptothecin (screen for TDP1 inhibitors) | chicken DT40 Tdp1-/-;hTDP1 cells + 20 nM CPT, ATP luminescence, 48 h | actives 12% (n = 420,000) | Potency, µM (titrated, usually from 46.2 µM), inactives show at the highest dose activity change, negative = growth inhibition, usual class: inhibitors | AID 686979; also: potency is read from the fitted curve at half-maximal effect; nearly all actives have a fitted effect of over 55% in size
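Cell growth measured by CellTiter-Glo luminescence after a minimum 48 h, 37 C compound exposure with 20 nM CPT in Tdp1-knockout DT40 cells stably expressing hTDP1, seeded 400/well; qHTS titration format.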
HT1080 IDH1KD tx = kills HT-1080 cells with IDH1 knockdown; HT-1080 IDH1 knockdown viability, ATP luminescence, 48 h; Potency, µM (top dose mostly 46.1 µM), for inactives: at the highest dose activity, negative = toxicity, usual class: cytotoxic; actives 2% (n = 360,000);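 also: potency is read from the fitted curve at half-maximal effect; 0% = DMSO wells and -100% = cell-free medium wells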
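Using the IDH1-knockdown HT-1080 line run in the same batch and compound series as the NT line, viability after 48 h at 37 °C was determined by CellTiter-Glo luminescence and expressed as % activity.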
IL1B secr inh = blocks inflammasome-driven IL-1 beta release; activity change, % at 57.5 µM; actives 4.7% (n = 360,000); THP-1 LPS/ATP IL-1B secretion, AlphaLISA, 16 h; stronger effect = lower value; in the data active = activity change below about -50%; inconclusive = mostly about -30% to -49%
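THP-1 cells pretreated 1 hr with compounds (up to 57.5 uM final), then stimulated with LPS (250 ng/mL final) plus ATP (1.25 mM final); secreted IL-1B measured by AlphaLISA after 16 hr, decreased signal indicating inhibition.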
12-LOX inh = ALOX12 (human) lipoxygenase inhibition | actives 1.1% (n = 580,000) | Potency, µM (series often up to 108 µM), inactives show top-dose activity change, negative = inhibition, usual class: inhibitors | P18054 | AID 1671190 | purified 12hLO, xylenol orange hydroperoxide absorbance; also: potency is read from the fitted curve at half-maximal effect
Target sequence (P18054 whole entry, looked up): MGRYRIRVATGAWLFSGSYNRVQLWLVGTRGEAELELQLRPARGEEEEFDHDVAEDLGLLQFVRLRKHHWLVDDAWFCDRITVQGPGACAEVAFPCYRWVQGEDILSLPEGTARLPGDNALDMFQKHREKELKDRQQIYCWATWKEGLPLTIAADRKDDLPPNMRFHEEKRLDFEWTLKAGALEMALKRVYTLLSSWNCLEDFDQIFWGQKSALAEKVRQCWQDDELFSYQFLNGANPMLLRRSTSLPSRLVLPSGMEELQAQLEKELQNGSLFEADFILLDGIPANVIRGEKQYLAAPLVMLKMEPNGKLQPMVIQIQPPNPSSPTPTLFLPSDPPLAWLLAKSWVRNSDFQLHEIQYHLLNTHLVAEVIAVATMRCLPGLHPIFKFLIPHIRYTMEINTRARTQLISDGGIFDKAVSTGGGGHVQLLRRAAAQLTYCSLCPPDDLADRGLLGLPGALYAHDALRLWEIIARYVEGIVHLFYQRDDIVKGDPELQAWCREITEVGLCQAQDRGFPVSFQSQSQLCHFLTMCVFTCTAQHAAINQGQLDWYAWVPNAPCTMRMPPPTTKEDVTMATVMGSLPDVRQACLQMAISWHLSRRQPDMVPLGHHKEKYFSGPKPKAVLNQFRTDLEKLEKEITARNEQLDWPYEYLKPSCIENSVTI
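Purified human 12hLO at 150 nM in 25 mM Hepes, 0.01% Triton X-100, pH 7.0, preincubated 15 min at room temperature with compound. Reaction started with 40 uM arachidonic acid, 30 min at room temperature. Hydroperoxide measured by Fe-xylenol orange, 573/405 nm absorbance ratio.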
HT1080NT lethal = kills 2HG-producing HT-1080-NT fibrosarcoma cells | HT-1080-NT fibrosarcoma viability, CellTiter-Glo ATP luminescence, 48 h | Potency, µM (series often up to 46.1 µM), for inactives: at the highest dose activity, negative = less viability, hits mostly cytotoxic | actives 1.6% (n = 360,000);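 also: NT is the 2HG producing partner of a matched IDH1 knockdown line; potency is read from the fitted curve at half-maximal effect; 0% = DMSO-treated cells and -100% = media-only wells without cells; nearly all actives have a fitted effect of over 55% in size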
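Compounds were tested in concentration-response format on HT-1080-NT cells for 48 hours at 37 degrees C. Cell viability came from CellTiter-Glo luminescence; curves were classified by r2, response magnitude and activity.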
Numbers without * were called inactive; [ ] = dose if it differs, or a comment. Shown is part of a subset that was picked to be rich in hits. Unless noted, calls follow the shape of the dose curve; as a rule, active = well fitted curve in the direction sought with a large enough effect; inconclusive = small, poorly fitted or top-dose-only effect, or another doubt; inactive = no such curve, though single readings can be large; an effect the other way counts as inactive or inconclusive. Unless noted, % is scaled to controls: 0 for no effect and ±100 for the full control effect.

For N#Cc1ccc(NCCNC(=O)C2CCCCC2)nc1 the results were 12-LOX inh 4%.
Screening COc1ccc2c(/C=C/c3cc[n+](C)cc3)c[nH]c2c1 returned TDP1 cell noCPT 7.3µM*, DT40 TDP1 CPT 9.2µM*, HT1080 IDH1KD tx -2%, IL1B secr inh 26, 12-LOX inh inconclusive and HT1080NT lethal -22%.
C=CCN([C@@H](CC(C)C)C(=O)OC)S(=O)(=O)N(CC=C)[C@@H](CC(C)C)C(=O)OC was read as TDP1 cell noCPT 18µM*, DT40 TDP1 CPT inconclusive, HT1080 IDH1KD tx -7%, IL1B secr inh 36, 12-LOX inh 2% and HT1080NT lethal 8%.
For COC(=O)/C(C#N)=N\O the results were 12-LOX inh 0%.
For CCOC(=O)C(=CNc1cc(C)ccc1C)C(=O)OCC the results were TDP1 cell noCPT 16µM*, DT40 TDP1 CPT inconclusive, HT1080 IDH1KD tx 14%, IL1B secr inh -24, 12-LOX inh -8% and HT1080NT lethal 1%.
Screening CS(=O)(=O)c1ccccc1NC(=O)CSc1nc(C2CC2)n(-c2ccccc2)n1 returned 12-LOX inh 34%.
COc1ccc(S(=O)(=O)N2CCCC(C(=O)N3CCCCCC3)C2)cc1 (stereo unspecified) was read as TDP1 cell noCPT 18µM*, DT40 TDP1 CPT inconclusive, HT1080 IDH1KD tx 10%, IL1B secr inh 5 and HT1080NT lethal 9%.
Screening O=C(CN(CCc1ccccc1)S(=O)(=O)c1ccc(Br)cc1)NCc1ccc(Cl)cc1 returned TDP1 cell noCPT -11%, DT40 TDP1 CPT -18% and 12-LOX inh 4.5µM*.
Screening C[C@@H](NC(=O)C1CC1)c1onc(-c2ccc(Cl)cc2)c1C(=O)O returned 12-LOX inh 6%[176 µM].
Screening Cc1c(CC(=O)NCc2cccc(Cl)c2)c(=O)oc2c(C)c(O)ccc12 returned 12-LOX inh -12%.
Cc1ccc(S(=O)(=O)N2CCN(C(=O)C3CCN(C(=O)c4ccc(F)cc4)CC3)CC2)c(C)c1 was read as TDP1 cell noCPT 10µM*, DT40 TDP1 CPT inconclusive, HT1080 IDH1KD tx -14%, IL1B secr inh -7, 12-LOX inh inconclusive and HT1080NT lethal -15%.
For CCC(C)(C)NC(=O)c1ccccc1OCc1ccc(Cl)cc1 the results were 12-LOX inh -3%.
`O=C(NC1CCCCCCC1)C1CCN(C(=O)c2ncn3c2COC(c2ccc(Cl)cc2)C3)CC1` (stereo unspecified) gave 12-LOX inh 11%.
Screening Cc1cc(NCCCCO)n2c(nc3ccccc32)c1C#N returned TDP1 cell noCPT -20%, DT40 TDP1 CPT -22%, HT1080 IDH1KD tx inconclusive, IL1B secr inh -24, 12-LOX inh 0% and HT1080NT lethal -21%.
Screening Cn1c(/C=C/c2ccc(Br)cc2)nc2ccccc2c1=O returned TDP1 cell noCPT 18µM*, DT40 TDP1 CPT inconclusive, HT1080 IDH1KD tx 1%, IL1B secr inh -14, 12-LOX inh 0% and HT1080NT lethal 9%.
For COc1cc(/C=C2/C(=O)NN(c3cccc(F)c3)C2=O)ccc1OC(=O)c1ccco1 the results were TDP1 cell noCPT 16µM*, DT40 TDP1 CPT inconclusive, HT1080 IDH1KD tx 1%, IL1B secr inh -8, 12-LOX inh 45µM* and HT1080NT lethal -6%.
O=C(CNC(=O)c1ccccc1F)NCCOc1cccc(Cl)c1Cl was read as TDP1 cell noCPT -15%, DT40 TDP1 CPT 7%, HT1080 IDH1KD tx -4%, IL1B secr inh 0, 12-LOX inh -1% and HT1080NT lethal 0%.
CSCC1CCN(C(=O)CN2CC(c3ccccc3)CC2=O)CC1 (stereo unspecified) was read as 12-LOX inh 22%.
Screening Nn1c(Nc2ccccc2)nc2sc3c(c2c1=O)CCC3 returned TDP1 cell noCPT 2.9µM*, DT40 TDP1 CPT 1µM*, HT1080 IDH1KD tx inconclusive, IL1B secr inh -2, 12-LOX inh inconclusive and HT1080NT lethal inconclusive.
COc1ccccc1CCN1CCC(CN(C)Cc2n[nH]c(C)n2)CC1 was read as 12-LOX inh 64%.
`CN(C(=O)C(c1ccccc1)c1ccccc1)c1nc2ccccc2o1` gave 12-LOX inh -25%.
For Cc1noc(C)c1CS(=O)(=O)c1cc(F)ccc1F the results were 12-LOX inh 2%.
`CC(=O)Oc1c(C)c(=O)n(C)c2ccccc12` gave TDP1 cell noCPT -2%, DT40 TDP1 CPT -14%, HT1080 IDH1KD tx -20%, IL1B secr inh -89*, 12-LOX inh 0% and HT1080NT lethal 13%.
Screening COCCCNC(=O)c1cc2c(=O)n3cccc(C)c3nc2n(C(C)C)c1=N returned TDP1 cell noCPT inconclusive, DT40 TDP1 CPT -17%, HT1080 IDH1KD tx -6%, IL1B secr inh -69*, 12-LOX inh -12% and HT1080NT lethal 0%.
COCCn1c(C)cc(C(=O)CSc2nc3ccc(Cl)cc3[nH]2)c1C was read as 12-LOX inh -25%.
Screening Fc1cc(Cl)ccc1NC1=NCCCCC1 returned TDP1 cell noCPT -3%, DT40 TDP1 CPT -12%, HT1080 IDH1KD tx 1%, IL1B secr inh -67*, 12-LOX inh 5% and HT1080NT lethal 3%.
O=C(C1CCCN(S(=O)(=O)c2cccs2)C1)N1CCN(c2cccc(Cl)c2)CC1 (stereo unspecified) was read as TDP1 cell noCPT 15µM*, DT40 TDP1 CPT 21µM* and 12-LOX inh inconclusive.
`O=C(NC1CC1)c1ccc2c(c1)N(Cc1ccc(Cl)cc1)CCS2` gave TDP1 cell noCPT inconclusive, DT40 TDP1 CPT inconclusive, HT1080 IDH1KD tx -20%, IL1B secr inh -17, 12-LOX inh 12% and HT1080NT lethal -8%.
